High-throughput results as filed in PubChem.
A selection: hits, their analogues and other compounds. The true share with any hit is near 3.4%.
GPR151 ag: activators of human GPR151 | PathHunter beta-arrestin GPR151 cells, luminescence | activation, % at 11.2 µM | 650,000 tested, 1% active | AID 1508602; in the data active = activation above about 4.9%;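 note: 0% = median of compound wells and 100% = cells with positive control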
FBW7 act: activators of human E3 ligase FBW7; 650,000 tested, 0.13% active; AlphaScreen FBW7–phospho-cyclin E peptide binding, activator screen; normalized activity (activation), % at 26.1 µM; Q969H0; AID 1259310; in the data active = normalized activity above about 1.9%;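 note: purified mutant Fbw7 with reduced substrate affinity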
TEAD-YAP inh: TEAD-YAP interaction inhibition; HEK-TIYL cells, TEAD-Gal4/YAP UAS-luciferase luminescence; inhibition, % at 9.12 µM; 640,000 tested, 1.4% active; in the data active = inhibition above about 32%;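 note: 0% = median of test compound wells and 100% = reference inhibitor wells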
MITF inh: inhibitors of human MITF; AlphaScreen MITF homodimerization, bead proximity signal; 650,000 tested, 0.91% active; AID 1259374; O75030; inhibition, % at 2.6 µM; in the data active = inhibition above about 50%;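 note: 0% = vehicle wells with protein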
GPR151 confirm: human GPR151 activation, confirmation screen. 6,700 tested, under 10 active. AID 1508609. activation, % at 11.2 µM. GPR151 PathHunter beta-arrestin cells, luminescence, 90 min; % of EA-reagent control over plate median. shares compounds with GPR151 ag;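 active = mean percent activation across replicates above the confirmation screen cutoff of 4.91%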
GPR119 counter: GPR119 activation, counter-screen for GPR151 activators; shares compounds with GPR151 ag; GPR119 PathHunter beta-arrestin cells, luminescence, 90 min; 0 = compound-well median, 100 = enzyme-acceptor control; activation, % at 11.2 µM; 6,700 tested, 0.3% active;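 active = mean percent activation in the counterscreen above 29.09%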;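 note: counterscreen on off-target GPR119 to flag nonselective hits from the GPR151 activator screen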
Target sequence (Q8TDV5 whole entry, looked up): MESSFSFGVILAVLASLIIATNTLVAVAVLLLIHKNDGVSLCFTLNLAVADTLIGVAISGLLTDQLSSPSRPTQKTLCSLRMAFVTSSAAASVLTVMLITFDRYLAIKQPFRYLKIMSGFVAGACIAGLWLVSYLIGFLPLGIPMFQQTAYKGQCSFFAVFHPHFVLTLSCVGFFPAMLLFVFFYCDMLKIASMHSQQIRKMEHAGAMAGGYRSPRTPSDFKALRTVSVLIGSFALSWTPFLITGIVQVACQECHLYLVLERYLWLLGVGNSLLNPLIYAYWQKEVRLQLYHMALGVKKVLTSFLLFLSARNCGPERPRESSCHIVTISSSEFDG
Numbers without * were called inactive; x = not tested or not shown.

SMILES	GPR151 ag	FBW7 act	TEAD-YAP inh	MITF inh	GPR151 confirm	GPR119 counter
COCCCn1c(=O)[nH]c2ncc(-c3cc(OC)c(OC)c(OC)c3)nc21	6.0*	-1	-10	9	0	9
O=C(Nc1cc(C(F)(F)F)cc(C(F)(F)F)c1)C1CC1	10*	0	4	12	-1	-22
O=C(Nc1ccc(Cl)c(C(F)(F)F)c1)c1ccc2c(=O)n(Cc3cccc(Br)c3)c(=S)[nH]c2c1	6.2*	0	0	19	-1	-3
COc1ccc(/C=N/NC(=O)CC(=O)NCCc2ccccc2)cc1	1	0	-2	-9	x	x
CCN(CC)c1ccc(C(=O)Nc2sc3c(c2C#N)CCCCC3)cc1	5.1*	0	-1	8	0	2
C=CCOc1ccccc1CN1CCc2nnc(CNC(=O)C3CCC(=O)N3)n2CC1 (centres undefined)	5.6*	0	-7	7	1	11
O=C(CSc1ccccn1)Nc1ccc(Br)c2cccnc12	-1	1	6	16	x	x
O=C(NC1CCCCC1O)c1ccccc1C(F)(F)F (centres undefined)	9.2*	0	-5	16	0	-10
COc1ccc(OCC(O)CN2CCCCCC2)cc1 (centres undefined)	0	1	-8	49	x	x
CN1CCC(N(C)Cc2cccc(Cl)c2Cl)CC1	2	0	0	12	x	x
Cc1sc(NC(=O)CCOc2ccccc2)c(C#N)c1C	6.9*	0	6	-5	-1	4
CCCCOC(=O)c1cccc(NC(=S)NC(=O)c2cc(OC)c(OC)c(OC)c2)c1	5.1*	0	-8	6	0	0
O=C(c1cnn(-c2ccccc2)n1)N1CCN(c2cc(N3CCCCC3)ncn2)CC1	-1	0	-12	6	x	x
Cc1cccc(NC(=O)N2CCCC2C(=O)NC(C)(C)C)c1 (centres undefined)	0	0	2	13	x	x
COc1ccc(C(=O)Cc2cc(OC)c(OC)cc2Br)c(OC)c1	0	0	4	-6	x	x
COc1ccc(NS(=O)(=O)c2ccc3ccccc3c2)c2ncccc12	-1	0	26	30	x	x
Cc1ccccc1/C=N/NC(=O)c1ccccc1C	3	0	-43	2	x	x
CC(CC(=O)N1CCN(c2ccc(F)cc2)CC1)c1ccccc1 (centres undefined)	11*	0	3	0	0	3
Cc1cc(C)cc(NC(=O)COC(=O)c2cc[n+]([O-])cc2)c1	0	0	1	-5	x	x
O=S(=O)(NCc1csc(-c2cccnc2)n1)c1ccc(Br)cc1	5.6*	0	-9	11	0	-10
COC(=O)Nc1c(Cl)nsc1S(=O)(=O)Cc1ccccc1	1	0	14	-1	x	x
CCOC(=O)C1=C(C)N=c2s/c(=C\c3ccc(C)cc3)c(=O)n2C1c1ccccc1OC (centres undefined)	8.6*	0	6	-11	-1	-14
Oc1[nH]c(=S)sc1/C=C1\C=Nc2ccc(Br)cc21	6.0*	0	-6	-9	0	6
Cc1nnc(SCC(=O)N2CCCC2)n(N)c1=O	5.5*	1	5	13	0	12
CCCCCCCCCCCCCc1ccco1	7.1*	0	6	-9	0	3
SMILES	GPR151 ag	FBW7 act	TEAD-YAP inh	MITF inh	GPR151 confirm	GPR119 counter
CC(=O)/C=C/c1c(C)n(C)c2ccc([N+](=O)[O-])cc12	0	1	2	11	x	x
O=C1CCCN1CCCNc1nc2ncnc(Nc3ccccc3)c2[nH]1	-2	0	-4	-10	x	x
N#Cc1ccc(/C=N/NC(=O)c2ccccc2O)cc1	-1	0	-14	7	x	x
O=C1c2ccccc2C(=O)c2c(N=NN3CCOCC3)cccc21	0	-1	-16	-5	x	x
COc1ccc(/C=N/NC(=O)Cc2c[nH]c3ccccc23)cc1	-1	0	2	-9	x	x
O=c1c2ccccc2ncn1CCCOc1ccccc1[N+](=O)[O-]	4.9*	0	-85	1	1	-2
Cc1ccc(C2Nn3c(C)nnc3SC2C(=O)N2CCCCCC2)cc1 (centres undefined)	6.4*	1	-8	10	0	7
O=c1[nH]c(Nc2ccccc2)nnc1Cc1ccccc1Cl	0	0	4	-7	x	x
Cc1nnc(SCC(=O)N2CCN(c3ccccc3)CC2)s1	6.4*	0	1	10	1	10
O=C(O)c1nccnc1C(=O)Nc1ccc(F)cc1[N+](=O)[O-]	0	0	-4	-2	x	x
Cc1ccc(NS(=O)(=O)c2ccc(NS(=O)(=O)c3ccc4c(c3)OCCO4)cc2)cc1C	-2	0	4	1	x	x
CCc1cccc(OCC(=O)Nc2ccccc2C(N)=O)c1	10*	0	-22	0	-1	7
C=C1C(C(=O)N2CCOCC2)C1C(=O)N1CCOCC1 (centres undefined)	5.4*	0	-7	13	0	7
CCCCNCc1c(C(=O)O)c(C)n(Cc2ccccc2F)c1C	-1	0	-5	14	x	x
CC1CN(c2ccc(Br)cc2)c2nc3c(c(=O)n(CC(N)=O)c(=O)n3C)n2C1 (centres undefined)	10*	0	-7	0	-2	-19
CCCOc1ccc(C(=O)Nc2cccc(-c3nc4cc(C)cc(C)c4o3)c2)cc1	3	0	-3	0	x	x
COc1cccc(CN2CCN(Cc3cn(C)nc3C)CC2CCO)c1 (centres undefined)	5.8*	0	7	9	-1	-14
O=C1CCCN1CCCNc1nc(N2CCC(N3CCOCC3)CC2)nc2c1ncn2C1CCCCC1	14*	0	-1	-2	0	-6
Cc1ccccc1NC(=S)N(Cc1cccc(Br)c1)CC1CCC(C(=O)O)CC1 (centres undefined)	7.6*	0	0	-1	-1	-2
NC(=O)/C(=N/O)c1nc(-c2ccc(Br)cc2)cs1	0	0	9	-4	x	x
O=C1NC(=O)C(=Cc2ccc(OCc3ccccc3)c(C(=O)O)c2)C(=O)N1	5.6*	-1	7	11	0	-1
COc1cc([N+](=O)[O-])ccc1NC(=S)Nc1c(C)n(C)n(-c2ccccc2)c1=O	0	0	-1	5	x	x
Cc1cc2nc(C3CCCN3C(=O)CC3(C)C(=O)N=C4C=CC=CN43)[nH]c2cc1C (centres undefined)	8.0*	1	4	20	-1	0
